From PubChem BioAssay (NCI) come the findings set out here.

This is part of a sample that, as a whole, favours compounds with a hit. Of some 83,000 tested, about 20% had one in any assay.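 Method: cells in 96-well plates; compound added at one concentration; 48 h incubation; percent growth measured; values under 10 scored active.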 Values without a mark were called inactive. Activity calls are given as the source filed them.

Holding throughout (assay): NCI-60 one-dose screen, 48 h (100 = growth as untreated, 0 = no growth, -100 = all killed)
Common to all, as to settings: 10 µM unless noted

For test [1], the system named is HCT-15 colon.
Test [2] deals with HT29 colon.
The subject of test [3] is SNB-75 CNS.
Test [4] concerns SNB-19 CNS.
The subject of test [5] is U251 CNS.
The test system of test [6] is PC-3 prostate.
Test [7] concerns UACC-62 melanoma.
Test [8] has as its system LOX IMVI melanoma.
Test [9] concerns SK-MEL-28 melanoma.

In the case of `CCCCN(CCCC)CCCn1c(-c2ccccc2)ccc1-c1ccccc1`, the growth in test [1] is 55.3%; in test [2], 33.1%; in [3] it was 83.4%; in test [4], 83.4%; in test [5], 58.3%; in test [6], 48%. Also, the growth in test [7] is 82.4%; in test [8] it was 68.7%; in [9], 88.8%.
Turning to `CCCSc1ccc2nc(NC(=O)OC)[nH]c2c1`, the growth in test [1] was 18.1%; in [2] it was 2.84% (active); in test [3] it was 22.4%; in test [4], 29.9%; in [5], 14.1%; in test [6], 20.7%. Besides, the results for the growth in test [7], in [8] and in test [9] were 27.6%, 50.1% and 53.7%, respectively.
For `CN1C(=O)C2(SCC(C(=O)NCc3ccccc3)N2C(=O)C2CCCCC2)c2ccccc21` (stereo unspecified), the growth was 99.2% in test [1]; 102% in [2]; 47.2% in test [3]; 98.5% in test [4]; 98.3% in test [5]; 82.8% in test [6]. For the same molecule, the growth in [7] was 93.4%; in test [8] it was 91.6%; in [9] it was 113%.
For `Nc1n[nH]c2ccc([C@@H]3Nc4ccc5[nH]ncc5c4[C@H]4C5C=CC(C5)[C@@H]34)cc12` (stereo partly specified), the growth was 10.8% in [1]; 11.5% in [2]; -9.96% (active) in [3]; 27% in test [4]; 18% in test [5]; 13.8% in test [6]. The growth is 37.5% in [7], 9.79% (active) in test [8] and 54.6% in test [9].
For `CCN(CC)CCCCNc1c2ccc(Cl)cc2nc2ccc(OC)cc12`, the growth in [1] was -21.2% (active); in test [2], 3.91% (active); in test [3], -95.3% (active); in test [4], 1.53% (active); in [5], -9.07% (active); in test [6], -45.9% (active). Also, the results for the growth in test [7], in [8] and in [9] were -30.8% (active), -57.3% (active) and -82.5% (active), respectively.
With `CC1=C(O)C(=O)C(C(C#N)(C#N)C(C#N)C#N)C1` (stereo unspecified), the growth is 98.9% in test [1]; 111% in [2]; 81.5% in [3]; 108% in test [4]; 113% in test [5]; 106% in test [6]. Also, the growth in [7] is 97.6%; in test [8], 96.5%; in test [9] it was 114%.
In the case of `CC1=C[C@H]2c3c(c(O)c(O)c4oc(-c5ccccc5)cc(=O)c34)[C@H](c3cc(O)c(O)c4oc(-c5ccccc5)cc(=O)c34)[C@H]2C(C)(C)C1`, the growth was 11.3% in test [1]; 9.18% (active) in [2]; -8.01% (active) in test [3]; 11.9% in test [4]; 2.66% (active) in test [5]; 5.35% (active) in [6]. In addition, the figures for the growth in test [7], in test [8] and in test [9] were -46.3% (active), -86.5% (active) and 8% (active), respectively.
As for `Cc1cc(N2CCCCCC2)nc(NC2CCCC(Nc3ccnc4cc(Cl)ccc34)C2)n1` (stereo unspecified), the growth in [1] was -87.4% (active); in [2], -82.9% (active); in [3], -78.7% (active); in [4], -54.5% (active); in test [5], -94.8% (active); in [6] it was -88.1% (active). The growth in test [7] is -84.3% (active); in test [8], -93.1% (active); in [9], -83.5% (active).
Regarding `Cc1cc(N2CCCCC2)nc(NC2CCCC(Nc3ccnc4cc(Cl)ccc34)C2)n1` (stereo unspecified), the growth in test [1] is -67.6% (active); in test [2] it was -59.9% (active); in [3], -80.9% (active); in test [4], -20.7% (active); in test [5], -97.4% (active); in test [6] it was -72.8% (active). The growth in [7] is -86.2% (active); in test [8] it was -84.9% (active); in test [9] it was -84% (active).
As for `Clc1ccc2c(NCCCNc3nc(-n4ccnc4)nc4ccccc34)ccnc2c1`, the growth was 87% in [1]; 75.1% in test [2]; 71.1% in [3]; 92.1% in test [4]; 83.5% in [5]; 73.3% in [6]. Also, the growth in test [7] was 94.3%; in test [8], 82.1%; in test [9], 93.1%.
On to `COc1cc(-c2nn(-c3ccc(C(=O)O)cc3)cc2C(=O)O)ccc1O`, for which the growth in test [1] is 48.6%; in test [2], 110%; in test [3] it was 36.6%; in test [4], 58.4%; in test [5] it was 78.5%; in test [6], 66.9%. The figures for the growth in test [7], in test [8] and in [9] were 90%, 44.4% and 63.5%, respectively.
In the case of `O=c1ccccc(-c2ccc(Br)cc2)c1O`, the growth is 26.3% in test [1]; 21.9% in [2]; 31.4% in [3]; 13% in [4]; 9.54% (active) in test [5]; 29.5% in test [6]. Besides, the growth in test [7] is -49.3% (active); in [8], 4.54% (active); in test [9], 23.2%.
Take `O=C(/C=C/C=C/c1ccc2c(c1)OCO2)N/N=C\c1ccc(O)cc1O`: the growth in [1] is 17%; in test [2], 48.1%; in test [3], 64%; in test [4], 49.3%; in test [5] it was 31.3%; in test [6], 38%. In addition, the growth in test [7] is 14.3%; in [8] it was 9.69% (active); in [9], 42.1%.
For the molecule `COc1ccc(C2C(C#N)=C(N)Oc3n[nH]c(-c4cccs4)c32)cc1I` (stereo unspecified), the growth in test [1] is 81.4%; in test [2] it was 98.4%; in [3] it was 77.9%; in [4] it was 87.1%; in [5], 90.6%; in test [6], 85.8%. Also, the figures for the growth in test [7], in [8] and in test [9] were 79.1%, 89% and 108%, respectively.
